Measurements: PubChem BioAssay
Results filed as inconclusive are left out. The source made the active and inactive calls.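 How the source made its calls, unless noted: active means viability at or under a set limit in both replicates, limit being median viability minus 3 SD (cut at about 48% in these data, passing the limit was not always enough); inconclusive means at or under the limit in just one replicate; inactive means at or above the limit in both replicates.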

Experiments:
[1] = reducers of endogenous Her2 protein level, primary screen, SKBR3 breast tumor cells, AlphaScreen, ATP viability (AID 461;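 active means Her2 level under about 52% in both replicate screens, with viability over 70% of control, limit read from the data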;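 on Her2 level: lower value means less Her2 protein in the cells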;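 on viability: percent of carrier control wells set as 100% viability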); settings: 18-24 h, measured here: SKBR3 viability, ATP luminescence, at 10 µM
[2] = target: Receptor tyrosine-protein kinase erbB-2 (Homo sapiens) (UniProt P04626); assay: as above; settings: 18-24 h, at 10 µM, stronger effect = lower value
[3] = SK-BR-3 cell growth inhibitors, pilot screen, 24 h, human (AID 572;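 active means viability at or below 10% of carrier control in both of two separate runs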;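 further: compound exposure lasted between 18 and 24 h rather than exactly 24 h; 100% = carrier-treated control wells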); settings: SK-BR-3 viability, CellTiter-Glo luminescence, at 10 µM, stronger effect = lower value
[4] = HUVEC growth inhibition – cell-based, human, primary screen (AID 575;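 active means viability at or below 30% in both replicate assays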;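 further: 100% = median of untreated cell wells with 0.1% DMSO on each plate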); settings: HUVEC proliferation, CellTiter-Glo luminescence, 72 h; at 10 µM; stronger effect = lower value
[5] = growth inhibitors of H69AR lung tumor, primary screen, human, duplicate replicates (AID 580); settings: H69AR lung tumor cells viability, ATP luminescence, 72 h; at 10 µM; stronger effect = lower value;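 further: 100% = mean luminescence of untreated wells and 0% = no signal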
[6] = reversal of MRP1-mediated doxorubicin resistance, pilot screen, H69AR cells, doxorubicin co-treatment (AID 601;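 active means viability loss from added drug above about 55%, and viability with drug at most 40%, in both replicates, limit read from the data, passing the limit was not always enough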); settings: CellTiter-Glo, 72 h, at 10 µM; for differential viability (reversal): stronger effect = higher value
[7] = 384-well plate pilot, post-Golgi transport modulator project, inhibition of yeast transport mutant growth (AID 636; in the data active means inhibition above about 31%); settings: absorbance 615 nm, about 18 h, stronger effect = higher value
[8] = growth suppression of yeast trafficking mutant, preliminary HTS, modulators of trafficking downstream of Golgi apparatus project, 1536-format plate, OD 615 nm (AID 637; in the data active means inhibition above about 30%); settings: yeast transport mutant growth, absorbance 615 nm, 18 h; stronger effect = higher value
[9] = OD615 S. cerevisiae growth inhibition, permissive medium, pilot counter-assay, permissive growth control for S. cerevisiae lifespan shortening project (AID 705;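 active means growth inhibition above 25% in both replicates, a cutoff set 3 SD above the mean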); settings: OD615, 24 h, at 10 µM, stronger effect = higher value
[10] = Restrictive medium S. cerevisiae growth inhibition, OD615, pilot screen of yeast lifespan reduction project, restrictive growth control (AID 706;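 active means growth inhibition above a set limit, 3 SD over mean compound inhibition, in both replicates, cut at about 43% in these data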;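 further: modified DeaD lifespan yeast strain shifted to restrictive glucose medium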); settings: OD615, 48 h, at 10 µM, stronger effect = higher value
[11] = viability gain of MRP-1-high H69AR cells under doxorubicin, pilot screen, MRP-1 activator project, CellTiter-Glo, duplicate (AID 807;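 active means viability increase at or above a cutoff of the median across tested compounds plus 3 SD, cut at about 8.5% in these data, passing the limit was not always enough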;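 further: compound pretreatment 18-22 h then 72 h combined with doxorubicin; 0% = doxorubicin alone and 100% = vehicle without doxorubicin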); settings: H69AR viability with doxorubicin, CellTiter-Glo luminescence; at 10 µM; stronger effect = higher value
[12] = growth suppression of beta-catenin knockout HCT116, pilot screen, human colon tumor cells (AID 823;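 active means cell viability at or below a set limit in both duplicate runs, the limit being the all-compound median minus 4 SD, cut at about 23% in these data, passing the limit was not always enough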;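 further: 0% = wells killed by 20 µM Hyamine and 100% = untreated DMSO cell wells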); settings: CellTiter-Glo, 60 h, at 10 µM, stronger effect = lower value
[13] = growth suppression of PTEN-deleted HCT116, pilot screen, cell-based, HCT116 clonal line, CellTiter-Glo (AID 824;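 active means viability at or below 27.92% in each of two runs, the all-compound median minus 4 SD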;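 further: 0% = 20 µM Hyamine control and 100% = vehicle cell control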); settings: 60 h, at 10 µM, stronger effect = lower value
[14] = inhibitors of the yeast RAM network, pilot screen, dse1pr::URA3 reporter, 5-FOA selection (AID 869;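 active means inhibition over a set limit, the all-compound mean plus 3 SD, in both replicate runs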;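 further: 0% = DMSO wells with no growth and 100% = 10 µM 1-NA-PP1 with full growth; RAM network block rescues cells from 5-FOA so hits raise OD615 growth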); settings: S. cerevisiae dse1pr::URA3 5-FOA growth, OD615, 2 d; at 10 µM; stronger effect = higher value; strain carries analog-sensitive mutant Cbk1 kinase
[15] = H69AR cells + 2 uM doxorubicin, measured here: viability with 2 uM doxorubicin, stronger effect = lower value
[16] = H69AR cells, compound alone cytotoxicity

Receptor tyrosine-protein kinase erbB-2 (Homo sapiens), sequence (P04626 whole entry, looked up): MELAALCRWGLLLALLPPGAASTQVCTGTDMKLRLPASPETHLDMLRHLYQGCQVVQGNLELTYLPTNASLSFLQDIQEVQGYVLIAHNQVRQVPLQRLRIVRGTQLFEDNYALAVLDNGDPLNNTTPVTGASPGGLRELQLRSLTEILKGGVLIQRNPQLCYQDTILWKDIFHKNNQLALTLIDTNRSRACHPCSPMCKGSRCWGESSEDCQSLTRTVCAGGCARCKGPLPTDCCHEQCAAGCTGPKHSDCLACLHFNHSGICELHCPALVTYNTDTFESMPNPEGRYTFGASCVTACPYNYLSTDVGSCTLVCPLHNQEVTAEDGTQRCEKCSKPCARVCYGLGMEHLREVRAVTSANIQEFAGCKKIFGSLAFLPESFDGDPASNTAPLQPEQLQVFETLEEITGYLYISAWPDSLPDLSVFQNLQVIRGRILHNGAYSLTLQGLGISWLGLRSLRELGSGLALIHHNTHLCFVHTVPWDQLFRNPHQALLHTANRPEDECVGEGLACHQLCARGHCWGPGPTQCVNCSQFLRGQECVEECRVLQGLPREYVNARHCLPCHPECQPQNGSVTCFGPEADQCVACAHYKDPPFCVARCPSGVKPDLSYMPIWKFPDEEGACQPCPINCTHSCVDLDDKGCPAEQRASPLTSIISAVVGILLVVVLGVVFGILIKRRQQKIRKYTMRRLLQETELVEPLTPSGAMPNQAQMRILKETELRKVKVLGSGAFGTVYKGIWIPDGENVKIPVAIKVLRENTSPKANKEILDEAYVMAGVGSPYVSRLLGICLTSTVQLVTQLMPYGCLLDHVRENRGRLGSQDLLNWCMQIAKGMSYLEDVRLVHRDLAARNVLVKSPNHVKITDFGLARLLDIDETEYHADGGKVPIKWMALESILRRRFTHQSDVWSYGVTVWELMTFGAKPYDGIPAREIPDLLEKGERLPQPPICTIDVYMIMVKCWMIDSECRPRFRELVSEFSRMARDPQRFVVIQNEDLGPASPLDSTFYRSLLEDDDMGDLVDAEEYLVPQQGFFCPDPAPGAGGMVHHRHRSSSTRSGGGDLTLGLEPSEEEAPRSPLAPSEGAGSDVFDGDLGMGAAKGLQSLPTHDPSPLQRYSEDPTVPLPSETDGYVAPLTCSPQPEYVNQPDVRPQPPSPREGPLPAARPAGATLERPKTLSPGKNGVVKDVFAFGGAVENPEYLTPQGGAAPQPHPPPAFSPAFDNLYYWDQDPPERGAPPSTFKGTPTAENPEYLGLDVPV

| Compound | viability [1] | Her2 level [2] | viability [3] | viability [4] | viability [5] | differential viability (reversal) ([6]; H69AR cells + 2 uM doxorubicin) | viability [6, 15] | viability [6, 16] | inhibition [7] | inhibition [8] | growth inhibition [9] | growth inhibition [10] | viability increase [11] | viability [12] | viability [13] | inhibition [14] |
| --- | --- | --- | --- | --- | --- | --- | --- | --- | --- | --- | --- | --- | --- | --- | --- | --- |
| CN(C1CCCCC1)S(=O)(=O)c1ccc(S(=O)(=O)N2CCCC2)cc1 | 84.5% | 92% (inactive) | 84.5% (inactive) | 78.3% (inactive) | 78.5% (inactive) | -19.2% (inactive) | 97.7% | 78.5% | -0.13% (inactive) | -4.92% (inactive) |  |  |  |  |  |  |
| Brc1ccc2[nH]ncc2c1 | 101% | 78% (inactive) | 101% (inactive) | 110% (inactive) | 91.6% (inactive) | 0.11% (inactive) | 91.5% | 91.6% | -2.5% (inactive) | 1.43% (inactive) |  |  |  |  |  |  |
| Cc1oc(-c2ccccc2F)nc1CS(=O)(=O)CC(=O)N1CCCCCC1 | 99% | 108% (inactive) | 99% (inactive) | 101% (inactive) | 100% (inactive) | 13.4% (inactive) | 87.1% | 100% | 1.07% (inactive) | -3.28% (inactive) |  |  |  |  |  |  |
| COc1cc(Nc2cc(C)nc3ncnn23)cc(OC)c1OC | 102% | 98.5% (inactive) | 102% (inactive) | 98.2% (inactive) | 100% (inactive) | 21% (inactive) | 79.3% | 100% | 1.6% (inactive) | -3.11% (inactive) |  |  |  |  |  |  |
| COc1ccc(N2C(=O)C3CCCN3C2c2ccc(F)cc2)cc1Cl (centres undefined) | 102% | 93.5% (inactive) | 102% (inactive) | 84.2% (inactive) | 87.4% (inactive) | -1.33% (inactive) | 88.7% | 87.4% | 0.39% (inactive) | -6.94% (inactive) |  |  |  |  |  |  |
| CN(CC(O)COCc1cccs1)C1CCCCC1 (centres undefined) | 93.5% | 90% (inactive) | 93.5% (inactive) | 93.2% (inactive) | 106% (inactive) | 10.9% (inactive) | 95.4% | 106% | -3.47% (inactive) | 5.57% (inactive) |  |  |  |  |  |  |
| O=C(NCc1nnc(SCC(=O)N2CCC(Cc3ccccc3)CC2)o1)c1ccccc1F | 85% | 96.5% (inactive) | 85% (inactive) | 74.5% (inactive) | 98.8% (inactive) | 3.91% (inactive) | 94.8% | 98.8% | 1.6% (inactive) | 3.11% (inactive) | 5.21% (inactive) | 17.2% (inactive) | -0.76% (inactive) | 90.2% (inactive) | 92.2% (inactive) | 1.69% (inactive) |
| C=CCn1c(SCc2ccc3nonc3c2)nnc1-c1cccs1 | 84% | 79.5% (inactive) | 84% (inactive) | 85.8% (inactive) | 87.3% (inactive) | 2.61% (inactive) | 84.7% | 87.3% | -5.47% (inactive) | 0.98% (inactive) |  |  |  |  |  |  |
| Cc1nc(-c2cccc(-c3noc(C)n3)c2)no1 | 87.5% | 99% (inactive) | 87.5% (inactive) | 86.1% (inactive) | 102% (inactive) | 5.99% (inactive) | 95.8% | 102% | -5.54% (inactive) | -1.48% (inactive) |  |  |  |  |  |  |
| COc1c2ccoc2nc2c(OC)c(OCC(O)C(C)(C)O)ccc12 (centres undefined) | 100% | 97.5% (inactive) | 100% (inactive) | 94.4% (inactive) | 95.4% (inactive) | 2.17% (inactive) | 93.2% | 95.4% | -2.8% (inactive) | 3.39% (inactive) |  |  |  |  |  |  |
| CCN(c1ccc2c(c1)OCO2)S(=O)(=O)c1cc(Br)cc2c1N(C(=O)C1CC1)CC2 | 131% | 92.5% (inactive) | 131% (inactive) | 89.6% (inactive) | 73.9% (inactive) | 11.9% (inactive) | 62% | 73.9% | -10% (inactive) | 3.17% (inactive) | -12.3% (inactive) | -14.7% (inactive) | -3.72% (inactive) | 72.4% (inactive) | 72% (inactive) | 3.91% (inactive) |
| Cc1cccc(-n2c(=O)cc(N3CCN(c4ccc(F)cc4)CC3)[nH]c2=O)c1 | 85.5% | 110% (inactive) | 85.5% (inactive) | 66.5% (inactive) | 71.9% (inactive) | 0.095% (inactive) | 71.8% | 71.9% | -2.13% (inactive) | -2.33% (inactive) | -12.5% (inactive) | -8.2% (inactive) | -5.2% (inactive) | 79.3% (inactive) | 66.1% (inactive) | 4.09% (inactive) |
| COc1ccc(-c2cn3cc(C)ccc3n2)cc1OC | 108% | 88% (inactive) | 108% (inactive) | 91.5% (inactive) | 63.7% (inactive) | 0.63% (inactive) | 63.1% | 63.7% | -5.26% (inactive) | -1.64% (inactive) |  |  |  |  |  |  |
| O=C(COC(=O)c1cnccn1)c1ccc(OC(=O)c2ccccc2)cc1 | 104% | 100% (inactive) | 104% (inactive) | 87.8% (inactive) | 96.2% (inactive) | -2.16% (inactive) | 98.3% | 96.2% | -1.67% (inactive) | 5.67% (inactive) | -19.2% (inactive) | -15.1% (inactive) | -0.85% (inactive) | 93.3% (inactive) | 95.2% (inactive) | 2.84% (inactive) |
| Cc1onc(-c2ccccc2Cl)c1C(=O)NCCn1c(C)cc2ccccc21 | 79% | 80.5% (inactive) | 79% (inactive) | 78.3% (inactive) | 83.3% (inactive) | -6.36% (inactive) | 89.6% | 83.3% | -3.2% (inactive) | 1.17% (inactive) | -8.05% (inactive) | 0.31% (inactive) | -2.02% (inactive) | 78.8% (inactive) | 85.7% (inactive) | 1.56% (inactive) |
| Clc1ccc(C2Nc3ccccc3-n3cccc32)cc1 (centres undefined) | 92% | 82% (inactive) | 92% (inactive) | 60.8% (inactive) | 66.7% (inactive) | -9.2% (inactive) | 75.9% | 66.7% | -3.87% (inactive) | 7% (inactive) | -26% (inactive) | -13.6% (inactive) | -4.67% (inactive) | 82.8% (inactive) | 81.3% (inactive) | 3.41% (inactive) |
| Cc1ccccc1Cn1c(=O)c2c(nc3n2CCCN3Cc2ccccc2)n(C)c1=O | 89% | 89% (inactive) | 89% (inactive) | 65.5% (inactive) | 78.5% (inactive) |  |  |  | -3.2% (inactive) | -2.26% (inactive) |  |  |  |  |  |  |
| CCn1c(SCC(=O)Nc2ccc3c(c2)OCO3)nc2c(c1=O)SC(C)C2 (centres undefined) | 92.5% | 102% (inactive) | 92.5% (inactive) | 81% (inactive) | 84.7% (inactive) | 1.51% (inactive) | 83.2% | 84.7% | -4.67% (inactive) | -2% (inactive) | -7.09% (inactive) | -23.1% (inactive) | -2.42% (inactive) | 99.9% (inactive) | 96.8% (inactive) | 1.63% (inactive) |
| O=C(COc1ccccc1)N1CCN(c2ncnc3c2cnn3-c2ccccc2)CC1 | 97% | 77% (inactive) | 97% (inactive) | 58.6% (inactive) | 74.8% (inactive) |  |  |  | -8.77% (inactive) | -3.65% (inactive) |  |  |  |  |  |  |
| Fc1ccc(C2C3=C(Nc4ncnn42)c2ccccc2OC3c2ccncc2)cc1 (centres undefined) | 85.5% | 85.5% (inactive) | 85.5% (inactive) | 86.7% (inactive) | 78.8% (inactive) |  |  |  | -2.11% (inactive) | -3.71% (inactive) |  |  |  |  |  |  |
| CN1CCc2c(sc3c2c(=O)n(-c2ccccc2)c2nnc(SCc4ccc(F)cc4)n32)C1 | 82% | 94.5% (inactive) | 82% (inactive) | 109% (inactive) | 102% (inactive) |  |  |  | -1.95% (inactive) | 0.79% (inactive) |  |  |  |  |  |  |
| CC1CC(C)CN(c2ncnc3c2cnn3-c2ccc(Cl)cc2)C1 (centres undefined) | 91.5% | 89.5% (inactive) | 91.5% (inactive) | 88.5% (inactive) | 80.6% (inactive) | 3.71% (inactive) | 76.9% | 80.6% | 0.53% (inactive) | -1.64% (inactive) | -5.74% (inactive) | -8.12% (inactive) | 5.58% (inactive) | 88.1% (inactive) | 95.3% (inactive) | 2.44% (inactive) |
| CCOc1ccccc1N1C(=O)c2ccc(C(=O)Nc3cccnc3)cc2C1=O | 94.5% | 94% (inactive) | 94.5% (inactive) | 88.2% (inactive) | 102% (inactive) | 2.08% (inactive) | 100% | 102% | -1.6% (inactive) | -2.13% (inactive) | -15.8% (inactive) | -21.7% (inactive) | 0.54% (inactive) | 107% (inactive) | 98.7% (inactive) | 3.15% (inactive) |
| Cc1csc(NC(=O)CSc2nnc(Cc3cccn3C)n2-c2ccc(F)cc2)n1 | 77.5% | 94% (inactive) | 77.5% (inactive) | 84.8% (inactive) | 89.8% (inactive) | 1.05% (inactive) | 88.8% | 89.8% | 4.67% (inactive) | -1.64% (inactive) | -9.58% (inactive) | -0.31% (inactive) | -2.25% (inactive) | 94% (inactive) | 95.5% (inactive) | 4.11% (inactive) |
| CSc1nc2ccc(Nc3nc(N4CCOCC4)nc(N4CCOCC4)n3)cc2s1 | 62.5% | 106% (inactive) | 62.5% (inactive) | 18.5% (active) | 56.8% (inactive) | -3.63% (inactive) | 60.5% | 56.8% | 3.08% (inactive) | -0.5% (inactive) | -4.93% (inactive) | -5.7% (inactive) | -5.72% (inactive) | 68% (inactive) | 66.5% (inactive) | 1.97% (inactive) |
